# Results from PubChem BioAssay (EPA / NIEHS).
# Several values for one entry are separate records, joined by “and”; a condition that tells them apart may be missing. Equal values may be shown once. Where a structure was tested more than once in an assay, its records may differ in their call. Activity calls are given as the source filed them. How the source made its calls: active means hit-call score of the fitted dose curve at least 0.9, where 1 is the maximum; inactive means score below 0.9.
# Read-out: Matrix Metallopeptidase 1 (MMP1), MMP1 (gene 4312)
# Experiment: BSK_BF4T_MMP1: BioMAP Diversity Plus: BF4T Assay for Matrix Metallopeptidase 1 (MMP1) Biomarker Activity (AID 2284270)
# Conditions: primary human bronchial epithelial cells with fibroblasts
# In short: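 Co-culture of human bronchial epithelial cells and dermal fibroblasts; MMP-1 levels measured by ELISA 24 hours after chemical dosing, relative to DMSO. Cytotoxicity checked in parallel cultures by SRB total-protein staining.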
SMILES,outcome,AC50
C=C(C)C(=O)OCCC(F)(F)C(F)(F)C(F)(F)C(F)(F)C(F)(F)C(F)(F)F,inactive,
OCCC(F)(F)C(F)(F)C(F)(F)C(F)(F)C(F)(F)C(F)(F)F,inactive,
NCC(F)(F)C(F)(F)C(F)(F)C(F)(F)C(F)(F)C(F)(F)C(F)(F)F,inactive,
FC(F)(I)C(F)(F)C(F)(F)C(F)(F)C(F)(F)C(F)(F)I,,23.4 µM (active) [middle of 5 runs]
OCCC(F)(F)C(F)(F)C(F)(F)C(F)(F)C(F)(F)C(F)(F)C(F)(F)C(F)(F)F,inactive,
C[C@@H]1C[C@H]2[C@@H]3CCC4=CC(=O)C=C[C@]4(C)[C@@]3(F)[C@@H](O)C[C@]2(C)[C@@]1(O)C(=O)COP(=O)(O)O,inactive,

# Read-out: Matrix Metallopeptidase 3 (MMP3), MMP3 (gene 4314)
# Experiment: BSK_BF4T_MMP3: BioMAP Diversity Plus: BF4T Assay for Matrix Metallopeptidase 3 (MMP3) Biomarker Activity (AID 2284271)
# Conditions: primary human bronchial epithelial cells with fibroblasts
# In short: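 Co-culture of human bronchial epithelial cells and dermal fibroblasts dosed 24 h; MMP-3 measured by ELISA, positive-direction fit versus DMSO. Cytotoxicity tracked by SRB total-protein staining (560 nm) in parallel cultures.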
SMILES,outcome,AC50
C=C(C)C(=O)OCCC(F)(F)C(F)(F)C(F)(F)C(F)(F)C(F)(F)C(F)(F)F,inactive,
OCCC(F)(F)C(F)(F)C(F)(F)C(F)(F)C(F)(F)C(F)(F)F,inactive,
NCC(F)(F)C(F)(F)C(F)(F)C(F)(F)C(F)(F)C(F)(F)C(F)(F)F,inactive,
FC(F)(I)C(F)(F)C(F)(F)C(F)(F)C(F)(F)C(F)(F)I,inactive,19.3 µM (active) [middle of 4 runs]
OCCC(F)(F)C(F)(F)C(F)(F)C(F)(F)C(F)(F)C(F)(F)C(F)(F)C(F)(F)F,inactive,
C[C@@H]1C[C@H]2[C@@H]3CCC4=CC(=O)C=C[C@]4(C)[C@@]3(F)[C@@H](O)C[C@]2(C)[C@@]1(O)C(=O)COP(=O)(O)O,inactive,

# Read-out: Tissue plasminogen activator (tPA), PLAT (gene 5327)
# Experiment: BSK_BF4T_tPA: BioMAP Diversity Plus: BF4T Assay for Tissue plasminogen activator (tPA) Biomarker Activity (AID 2284272)
# Conditions: primary human bronchial epithelial cells with fibroblasts
# In short: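 tPA level quantified by ELISA at 24 h post-treatment in bronchial epithelial/dermal fibroblast co-cultures, gain of signal scored against DMSO baseline. Parallel cultures stained with 0.1% SRB (560 nm) to flag overt cytotoxicity.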
SMILES,outcome,AC50
C=C(C)C(=O)OCCC(F)(F)C(F)(F)C(F)(F)C(F)(F)C(F)(F)C(F)(F)F,inactive,
OCCC(F)(F)C(F)(F)C(F)(F)C(F)(F)C(F)(F)C(F)(F)F,inactive,
NCC(F)(F)C(F)(F)C(F)(F)C(F)(F)C(F)(F)C(F)(F)C(F)(F)F,inactive,
FC(F)(I)C(F)(F)C(F)(F)C(F)(F)C(F)(F)C(F)(F)I,,7.56 µM (active) [middle of 5 runs]
OCCC(F)(F)C(F)(F)C(F)(F)C(F)(F)C(F)(F)C(F)(F)C(F)(F)C(F)(F)F,,8.17 µM (active) and 7.72 µM (active)
C[C@@H]1C[C@H]2[C@@H]3CCC4=CC(=O)C=C[C@]4(C)[C@@]3(F)[C@@H](O)C[C@]2(C)[C@@]1(O)C(=O)COP(=O)(O)O,inactive,

# Read-out: Plasminogen Activator Inhibitor-1 (PAI1), SERPINE1 (gene 5054)
# Experiment: BSK_BF4T_PAI1: BioMAP Diversity Plus: BF4T Assay for Plasminogen Activator Inhibitor-1 (PAI1) Biomarker Activity (AID 2284273)
# Conditions: primary human bronchial epithelial cells with fibroblasts
# In short: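 Co-culture of human bronchial epithelial cells and dermal fibroblasts exposed to compound for 24 h. PAI-1 measured by ELISA; activity fitted in positive direction versus DMSO. Parallel SRB staining assessed overt cytotoxicity.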
SMILES,outcome,AC50
C=C(C)C(=O)OCCC(F)(F)C(F)(F)C(F)(F)C(F)(F)C(F)(F)C(F)(F)F,inactive,
OCCC(F)(F)C(F)(F)C(F)(F)C(F)(F)C(F)(F)C(F)(F)F,inactive,
NCC(F)(F)C(F)(F)C(F)(F)C(F)(F)C(F)(F)C(F)(F)C(F)(F)F,inactive,
FC(F)(I)C(F)(F)C(F)(F)C(F)(F)C(F)(F)C(F)(F)I,,19.3 µM (active) [middle of 5 runs]
OCCC(F)(F)C(F)(F)C(F)(F)C(F)(F)C(F)(F)C(F)(F)C(F)(F)C(F)(F)F,,23.8 µM (active) and 18.6 µM (active)
C[C@@H]1C[C@H]2[C@@H]3CCC4=CC(=O)C=C[C@]4(C)[C@@]3(F)[C@@H](O)C[C@]2(C)[C@@]1(O)C(=O)COP(=O)(O)O,inactive,

# Read-out: not listed separately
# Experiment: BSK_BF4T_SRB: Viability Assessment in the BioMAP Diversity Plus: BF4T Assay (AID 2284274);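 on AC50: total cell protein by sulforhodamine B staining as a cytotoxicity measure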
# Conditions: primary human bronchial epithelial cells with fibroblasts
# In short: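 Co-culture of human bronchial epithelial cells and dermal fibroblasts (BioMAP BF4T) exposed 24 h. Total protein by sulforhodamine B staining (0.1% SRB after 10% TCA fixation, 560 nm) in parallel cultures; fitted vs DMSO.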
SMILES,outcome,AC50
C=C(C)C(=O)OCCC(F)(F)C(F)(F)C(F)(F)C(F)(F)C(F)(F)C(F)(F)F,inactive,
OCCC(F)(F)C(F)(F)C(F)(F)C(F)(F)C(F)(F)C(F)(F)F,inactive,
NCC(F)(F)C(F)(F)C(F)(F)C(F)(F)C(F)(F)C(F)(F)C(F)(F)F,inactive,
FC(F)(I)C(F)(F)C(F)(F)C(F)(F)C(F)(F)C(F)(F)I,,21.9 µM (active) [middle of 5 runs]
OCCC(F)(F)C(F)(F)C(F)(F)C(F)(F)C(F)(F)C(F)(F)C(F)(F)C(F)(F)F,,27.2 µM (active) and 34.7 µM (active)
C[C@@H]1C[C@H]2[C@@H]3CCC4=CC(=O)C=C[C@]4(C)[C@@]3(F)[C@@H](O)C[C@]2(C)[C@@]1(O)C(=O)COP(=O)(O)O,inactive,

# Read-out: urokinase Plasminogen Activator (uPA), PLAU (gene 5328)
# Experiment: BSK_BF4T_uPA: BioMAP Diversity Plus: BF4T Assay for urokinase Plasminogen Activator (uPA) Biomarker Activity (AID 2284275)
# Conditions: primary human bronchial epithelial cells with fibroblasts
# In short: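 Co-culture of human bronchial epithelial cells and dermal fibroblasts; uPA quantified by ELISA 24 hours after dosing, fitted relative to DMSO. Parallel SRB total-protein staining assessed overt cytotoxicity.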
SMILES,outcome,AC50
C=C(C)C(=O)OCCC(F)(F)C(F)(F)C(F)(F)C(F)(F)C(F)(F)C(F)(F)F,inactive,
OCCC(F)(F)C(F)(F)C(F)(F)C(F)(F)C(F)(F)C(F)(F)F,inactive,
NCC(F)(F)C(F)(F)C(F)(F)C(F)(F)C(F)(F)C(F)(F)C(F)(F)F,inactive,
FC(F)(I)C(F)(F)C(F)(F)C(F)(F)C(F)(F)C(F)(F)I,,14.4 µM (active) [middle of 5 runs]
OCCC(F)(F)C(F)(F)C(F)(F)C(F)(F)C(F)(F)C(F)(F)C(F)(F)C(F)(F)F,,30 µM (active) and 17.7 µM (active)
C[C@@H]1C[C@H]2[C@@H]3CCC4=CC(=O)C=C[C@]4(C)[C@@]3(F)[C@@H](O)C[C@]2(C)[C@@]1(O)C(=O)COP(=O)(O)O,inactive,

# Read-out: Matrix Metallopeptidase 9 (MMP9), MMP9 (gene 4318)
# Experiment: BSK_BF4T_MMP9: BioMAP Diversity Plus: BF4T Assay for Matrix Metallopeptidase 9 (MMP9) Biomarker Activity (AID 2284276)
# Conditions: primary human bronchial epithelial cells with fibroblasts
# In short: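 Co-culture of human bronchial epithelial cells and dermal fibroblasts dosed for 24 h; MMP-9 quantified by ELISA and fitted upward versus DMSO. Cytotoxicity monitored in parallel cultures by SRB total-protein staining at the biomarker time point.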
SMILES,outcome,AC50
C=C(C)C(=O)OCCC(F)(F)C(F)(F)C(F)(F)C(F)(F)C(F)(F)C(F)(F)F,inactive,
OCCC(F)(F)C(F)(F)C(F)(F)C(F)(F)C(F)(F)C(F)(F)F,inactive,
NCC(F)(F)C(F)(F)C(F)(F)C(F)(F)C(F)(F)C(F)(F)C(F)(F)F,inactive,
FC(F)(I)C(F)(F)C(F)(F)C(F)(F)C(F)(F)C(F)(F)I,,18.9 µM (active) [middle of 5 runs]
OCCC(F)(F)C(F)(F)C(F)(F)C(F)(F)C(F)(F)C(F)(F)C(F)(F)C(F)(F)F,,28 µM (active) and 16.3 µM (active)
C[C@@H]1C[C@H]2[C@@H]3CCC4=CC(=O)C=C[C@]4(C)[C@@]3(F)[C@@H](O)C[C@]2(C)[C@@]1(O)C(=O)COP(=O)(O)O,inactive,
